From PubChem
LDHA block: LDHA (human) enzyme inhibition; P00338; purified LDHA, NADH/diaphorase-resazurin fluorescence; stronger effect = lower value; activity change, % (values are at about 110 or 230 µM); 0.15% of 480,000 active; AID 1347041; in the data active = activity change below about -30%; inconclusive = mostly about -25% to -30%
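Resorufin fluorescence (ex540/em590), read at 0 and 20 min after diaphorase/resazurin addition, reports the NADH left after a 5 min room-temperature reaction of 2 nM human LDH5 with 0.06 mM NADH and 0.2 mM pyruvate.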
IDH1 R132H inh: blocks human mutant IDH1 R132H enzyme | Potency, µM (top dose mostly 76.6 µM), most hits filed as inhibitors | IDH1-R132H enzyme, NADPH consumption, diaphorase/resazurin fluorescence | 0.093% of 390,000 active; active = well fitted inhibition curve with a large enough effect; inconclusive = small, poorly fitted or top-dose-only effect; inactive = no such curve, though single readings can be large or run the other way; note: nearly all actives have a fitted effect of over 65% in size
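IDH1-R132H (0.5 ug/mL) preincubated 30 min with compound, then NADPH (0.016 mM) and alpha-KG (2 mM) added; 80 min at RT, pH 7.5. Remaining NADPH coupled via diaphorase/resazurin to fluorescence (540/590 nm); concentration-response curves normalized to no-enzyme control.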
Menin MLL FP FL: inhibitors of human menin-MLL interaction, wild-type MLL peptide; Fluorescence polarization, fluorescein-MLL peptide displacement from menin; FP activity change, % at 61.4 µM; 290,000 tested, under 10 active; AID 1766; active = well fitted curve in the direction sought with a large enough effect in the polarisation, not every such curve was filed as active; inconclusive = small, poorly fitted or top-dose-only effect, or effect the other way, or a change in a side signal; inactive = no such curve, though single readings can be large or run the other way; the % refers to the polarisation
pAkt inh: blocks phosphorylation of Akt; 0.32% of 360,000 active; Neuro2A IGF-stimulated pAkt S473 HTRF, 20 min; stronger effect = lower value; activity change, % for hits at 50 µM; in the data active = activity change below about -80%; inconclusive = mostly about -51% to -80%
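Neuro2A cells (4,500/well, DMEM with 0.5% FBS) were treated with compound at a single 50 µM final concentration, stimulated with 6 nM IGF for 20 min at 37 °C, and lysed. Phospho-Akt Ser473 was read by HTRF as 665/615 ratio ×10^4.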
CXXC DNA block: inhibitors of human MLL CXXC domain-DNA interaction; Q03164; Potency, µM (top dose mostly 115 µM), hits mostly inhibitors; 0.037% of 290,000 active; MLL-CXXC / FITC-HOXA9 DNA fluorescence polarization; AID 2662; active = well fitted inhibition curve with a large enough effect in the polarisation, with a control signal flat, not every such curve was filed as active; inconclusive = small, poorly fitted or top-dose-only effect, or effect the other way, or a change in a side signal; inactive = no such curve, though single readings can be large or run the other way; the % refers to the polarisation
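Fluorescence polarization: 7 uM MLL-CXXC (stock) preincubated 5 min with compounds, then 50 nM fluorescein-HOX-A9 DNA (stock) added; 30 min ambient. Buffer 50 mM Tris-HCl pH 7.5, 50 mM NaCl, 1 mM DTT, 0.05% BSA.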
Menin-MLL TR inh: inhibitors of human menin-MLL interaction, mutant MLL peptide; O00255; Menin + Texas Red MLL mutant peptide, fluorescence polarization; Potency, µM (series often up to 61.6 µM), most hits filed as inhibitors; 0.23% of 270,000 active; AID 1768; active = well fitted inhibition curve with a large enough effect in the polarisation, with a control signal flat, not every such curve was filed as active; inconclusive = small, poorly fitted or top-dose-only effect, or effect the other way, or a change in a side signal; inactive = no such curve, though single readings can be large or run the other way; the % refers to the polarisation
Numbers stand for hits; – = inactive; ? = inconclusive; · = no result shown. Only some compounds are listed: those with a hit (about 0.54% of all), similar ones and a draw of the others.

SMILES	LDHA block	IDH1 R132H inh	Menin MLL FP FL	pAkt inh	CXXC DNA block	Menin-MLL TR inh
O=C(COc1ccc(Cl)cc1Cl)OCC(=O)c1ccc(-c2ccccc2)cc1	–	·	·	·	·	·
CC1CC=C2C(C#N)=C(N)C(C#N)(C#N)C(c3cccs3)C2C1 (configuration not stated)	–	21µM	?	–	–	–
CN=c1scc(-c2ccccc2)n1C	–	·	·	·	·	·
CCOc1ccccc1CNC(=O)C1CCCN(c2nn3cc(-c4ccc(F)cc4)nc3s2)C1 (configuration not stated)	–	·	·	·	·	·
O=C1NCCCC1C(=O)Nc1cccc(C(F)(F)F)c1 (configuration not stated)	–	–	–	-102%	–	–
O=C(CSc1ccc(-c2ccccn2)nn1)NCCc1ccccc1	–	·	·	·	·	·
O=C(Cc1c[nH]c2ccccc12)N1CCN(S(=O)(=O)c2cccc(F)c2)CC1	–	·	·	·	·	·
CCC(=O)Nc1ccccc1C(=O)OCC(=O)c1cccc2ccccc12	–	–	–	-118%	–	–
CN1CCN(S(=O)(=O)c2cccc(S(=O)(=O)c3ccc(Cl)c(Cl)c3)c2)CC1	–	–	–	-108%	–	–
O=C(Nc1cc([N+](=O)[O-])ccc1O)c1ccc2c(c1)C(=O)N(Cc1ccco1)C2=O	-56	–	·	–	–	·
Cn1c(C(=O)N2CCOCC2)cnc1Sc1ncc(C(F)(F)F)cc1Cl	–	–	–	-114%	–	–
CCOc1nc(NC(=O)NC(=O)c2cccc(F)c2)nc(-c2ccccc2)n1	–	·	·	·	·	·
Cn1c(=O)c2c(ncn2Cc2cccc3ccccc23)n(C)c1=O	–	·	·	·	·	·
O=C(O)c1ccccc1-c1nc(-c2ccccc2)c(-c2ccccc2)[nH]1	–	–	–	–	–	–
Cc1c(-c2ccccc2)oc2c(C(=O)N3CCN(Cc4ccccc4)CC3)cccc2c1=O	–	·	·	·	·	·
Cc1ccc(C(C(=O)NC2CCCC2)N(C(=O)CCC(=O)Nc2cc(C)on2)c2ccccc2)cc1 (configuration not stated)	–	–	–	–	–	–
COCCn1c(N)c(NCc2ccccc2)c(=O)n(CC(=O)Nc2cc(C)ccc2C)c1=O	–	–	?	-108.1%	–	?
CCCCCCC1NC(C(=O)O)CS1 (configuration not stated)	–	–	–	-113%	–	–
CCOC(=O)c1sc2ncnc(NCc3ccco3)c2c1C	–	–	–	-111.5%	–	–
Cc1cc(C)cc(C(=O)Nc2ccc(N(C)C)cc2)c1	–	·	·	·	·	·
COc1ccc(C(C(=O)NC2CCCC2)N(C(=O)c2ccco2)c2ccc3c(c2)OCO3)cc1OC (configuration not stated)	–	–	–	-109%	–	–
COc1cc2c(cc1OC)-c1nnc(C(F)(F)F)n1C(C)(C)C2	–	·	·	·	·	·
Cc1n[nH]c(=S)n(/N=C/c2cccs2)c1=O	-31	–	–	–	–	·
O=C(CCCCn1c(=O)c2ccccc2n(CC(=O)Nc2ccc(F)cc2)c1=O)NCc1ccco1	–	–	–	–	–	–
NC(=O)c1ccsc1NC(=O)COC(=O)c1ccc(F)c(F)c1	–	·	·	·	·	·
SMILES	LDHA block	IDH1 R132H inh	Menin MLL FP FL	pAkt inh	CXXC DNA block	Menin-MLL TR inh
COc1ccc(-c2noc(CN3CCC(C(=O)Nc4ccc(-c5ccno5)cc4)CC3)n2)cc1OC	–	·	·	·	·	·
CCCN1C(=O)/C(=C/c2c(NCCCOCC)nc3c(C)cccn3c2=O)SC1=S	–	–	?	–	?	8.91µM
O=C(CSc1nnc(C2CCCCC2)n1-n1cccc1)Nc1ccccc1	–	·	·	·	·	·
Cc1ccccc1OCCN(C)C(=O)c1cc(=O)[nH]c2ccccc12	–	·	·	·	·	·
N#Cc1cnc2sc3ccccc3n2c1=N	–	–	–	-118%	–	–
Cc1ccc(-n2cc3c(-c4cccc(Br)c4)nnc(C)c3n2)cc1	–	–	–	-102%	–	–
COC(=O)c1ccc(C)c(S(=O)(=O)NCc2ccc(N3CCCC3)nc2)c1	–	·	·	·	·	·
CSc1nccn1CC(=O)Nc1ccc(F)cc1	–	–	–	-114%	–	–
Cc1cc2nc(-c3ccc(SCC(=O)N4CCN(C(=O)c5ccco5)CC4)nc3)[nH]c2cc1C	–	–	–	-94.2%	–	–
